From PubChem BioAssay
Shown are actives, neighbours in structure and some others; about 11% of the full set was active somewhere.
USP28 inh – inhibitors of human USP28 deubiquitinase | Q96RU2 | inhibition, % at 25 µM | purified USP28, Ub-rhodamine cleavage fluorescence, 30 min | 47,000 tested, 3% active | AID 1645857
OTUD3 block – blocks human OTUD3 ubiquitin-rhodamine cleavage. Q5T2D3. purified OTUD3, Ub-rhodamine fluorescence, 2 h. inhibition, % at 25 µM. 47,000 tested, 0.7% active
USP30 block – inhibitors of human USP30 deubiquitinase; 47,000 tested, 5.3% active; inhibition, % at 25 µM; purified USP30, Ub-rhodamine cleavage fluorescence; Q70CQ3; AID 1645860
USP17 block – human USP17-like deubiquitinase inhibition; A8MUK1; purified USP17, Ub-rhodamine cleavage fluorescence, 3 h; inhibition, % at 50 µM; 47,000 tested, 6.5% active; AID 1645855
Target sequence (A8MUK1 whole entry, looked up): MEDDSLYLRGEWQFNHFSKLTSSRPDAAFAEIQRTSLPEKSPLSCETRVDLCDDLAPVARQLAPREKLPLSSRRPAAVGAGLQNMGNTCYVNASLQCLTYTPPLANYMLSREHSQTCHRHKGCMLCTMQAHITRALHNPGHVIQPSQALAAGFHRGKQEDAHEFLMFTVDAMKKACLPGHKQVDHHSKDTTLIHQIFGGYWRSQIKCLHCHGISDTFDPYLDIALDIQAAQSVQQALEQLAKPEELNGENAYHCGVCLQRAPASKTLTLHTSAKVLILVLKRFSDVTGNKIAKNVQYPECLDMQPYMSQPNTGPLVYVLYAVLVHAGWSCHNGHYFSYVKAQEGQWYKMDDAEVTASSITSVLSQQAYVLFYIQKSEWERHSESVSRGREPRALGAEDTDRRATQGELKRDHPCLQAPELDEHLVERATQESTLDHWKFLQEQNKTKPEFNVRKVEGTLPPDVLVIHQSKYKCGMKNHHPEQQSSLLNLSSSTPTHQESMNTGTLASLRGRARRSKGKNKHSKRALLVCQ
The depositor's hits bear a star; / = no result given. Rule as the data show it: active = inhibition above about 30%; inactive = the rest.

SMILES | USP28 inh | OTUD3 block | USP30 block | USP17 block
COc1ccccc1CNC(=O)Cn1c(=O)c2c(ncn2CC(C)C)n(Cc2ccccc2)c1=O | 18 | 16 | 31* | 19
O=C(COc1ccccc1F)N1CCSc2ccc(Cl)cc21 | 41* | 26 | 34* | 32*
CCn1cc2c(n1)c(=O)n(Cc1ccc(C)cc1)c(=O)n2CC(=O)Nc1ccc(F)cc1 | 18 | 16 | 26 | 81*
Cc1ccccc1CN1CC2(CCN(C(=O)Cc3ccc(Cl)cc3)C2)C1 | 6 | 9 | -10 | -4
O=C(Nc1nccn(-c2cccc(F)c2)c1=O)c1ccccn1 | 72* | 14 | 91* | 49*
Cc1ccc2[nH]c(=O)c(CN(Cc3cccnc3)C(=O)c3cccc(Cl)c3)cc2c1 | 7 | 25 | 51* | 9
COc1ccc(NC(=O)C2C3C=CC4(O3)C2C(=O)N(CCc2ccccc2)C4C(=O)NC2CCCCC2)cc1 (configuration not stated) | 7 | 22 | 56* | 35*
CCC(C)NC(=O)c1cc2c(=O)n3cccc(C)c3nc2n1Cc1ccccc1 (configuration not stated) | -15 | 1 | 0 | 12
COc1cc(-c2c(NC(=O)c3ccc([N+](=O)[O-])cc3)n(C)c3ccccc3c2=O)cc(OC)c1OC | 12 | 14 | 31* | 22
Cc1oc2ccc(NS(=O)(=O)c3ccc(F)cc3)cc2c1C(=O)OCc1ccccc1 | 60* | 7 | 26 | 6
Cn1cc2c(n1)c(=O)n(Cc1ccc(F)cc1)c(=O)n2CC(=O)NCc1ccccc1 | 9 | 11 | 25 | 12
Cc1cnc(C(=O)N2CCCC(c3cc(Nc4ccccn4)cc(C)n3)C2)cn1 (configuration not stated) | 3 | 8 | 9 | 5
Cc1cccc(C)c1NC(=O)c1cccc(COc2ccc3c(c2)CCC3)c1 | 31* | 10 | 6 | -2
COc1ccc(CNC(=O)NC2CCN(c3ccc(F)cc3)C2=O)cc1 (configuration not stated) | 0 | -1 | 4 | 6
COc1ccc(-c2cncc3ccc(C(=O)NCc4ccncc4)nc23)cc1 | -6 | -1 | 8 | -8
COc1ccc(-c2cc(-c3ccc(F)cc3)[nH]c(=O)c2C#N)cc1 | 16 | 24 | 79* | /
Cc1ccc(NC(=O)c2ccn(COc3ccccc3Cl)n2)nc1 | 19 | 7 | 48* | 33*
COc1ccc(N(CC(=O)Nc2ccc(OC)c(OC)c2)S(=O)(=O)c2c(C)nn(C)c2C)cc1 | 4 | 1 | 41* | 23
COCCn1c(C)cc(C(=O)CSc2ccc(Cl)cc2)c1C | 30* | 8 | -13 | 20
O=C(CSc1nnc(-c2ccncc2)n1Cc1ccccc1)c1ccc2[nH]c(O)cc2c1 | 27 | -5 | -48 | 58*
C[C@H]1C(=O)N(C)[C@@H]2CCN(S(=O)(=O)c3cccc(C#N)c3)[C@@H]2C(=O)N1C | -2 | 2 | 10 | 4
CC12CN3CC(c4ccccc4)(CN(C1)C3c1ccc(OCc3ccccc3)cc1)C2=O (configuration not stated) | 14 | 14 | 14 | 0
Cc1ccc(NC(=O)c2cnc(N3CCOCC3)nc2)cc1C | 22 | 3 | -7 | 2
COc1ccc(NC(=O)CCCCn2c(=O)[nH]c3ccccc3c2=O)cc1OC | -4 | -4 | 3 | 17
O=C(Cn1cnc2sc(-c3ccccc3)cc2c1=O)N(Cc1ccccc1F)C1CC1 | 31* | 8 | 35* | 34*
SMILES | USP28 inh | OTUD3 block | USP30 block | USP17 block
O=C(c1noc2ccc(S(=O)(=O)N3CCCCCC3)cc12)N1CCOCC1 | 0 | 5 | 1 | -3
COc1ccccc1NC(=O)C1CN(c2nc3ccccc3s2)C1 | / | -1 | / | 38*
O=C(C1CCCC1)N1CCCC(c2ccnc3ncnn23)C1 (configuration not stated) | -17 | -4 | -3 | -6
CN(Cc1ccccc1)S(=O)(=O)c1ccc(C(=O)Nc2ccc3c(c2)OCO3)cc1 | 6 | 4 | 19 | 6
COc1ccc(C(=O)/C=C\c2cn(CCC(=O)O)nc2-c2ccc(OC)c(OC)c2)cc1 | 9 | 16 | 14 | -4
CCC(C)n1nnc2cc(S(=O)(=O)N(C)CC(=O)NCCC3=CCCCC3)ccc21 (configuration not stated) | 8 | 0 | 0 | 5
